Data as given in ChEMBL document CHEMBL1961873, “Compounds: GSK PKIS; Assays: Nanosyn kinase panel” (2012).

Assays:
[1] = target: T1, Inhibitor of nuclear factor kappa-B kinase subunit epsilon (Homo sapiens) (UniProt Q14164); details: at 1 µM;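 note: reported values are averaged percent inhibition figures against human IKKε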
T1 sequence (whole entry): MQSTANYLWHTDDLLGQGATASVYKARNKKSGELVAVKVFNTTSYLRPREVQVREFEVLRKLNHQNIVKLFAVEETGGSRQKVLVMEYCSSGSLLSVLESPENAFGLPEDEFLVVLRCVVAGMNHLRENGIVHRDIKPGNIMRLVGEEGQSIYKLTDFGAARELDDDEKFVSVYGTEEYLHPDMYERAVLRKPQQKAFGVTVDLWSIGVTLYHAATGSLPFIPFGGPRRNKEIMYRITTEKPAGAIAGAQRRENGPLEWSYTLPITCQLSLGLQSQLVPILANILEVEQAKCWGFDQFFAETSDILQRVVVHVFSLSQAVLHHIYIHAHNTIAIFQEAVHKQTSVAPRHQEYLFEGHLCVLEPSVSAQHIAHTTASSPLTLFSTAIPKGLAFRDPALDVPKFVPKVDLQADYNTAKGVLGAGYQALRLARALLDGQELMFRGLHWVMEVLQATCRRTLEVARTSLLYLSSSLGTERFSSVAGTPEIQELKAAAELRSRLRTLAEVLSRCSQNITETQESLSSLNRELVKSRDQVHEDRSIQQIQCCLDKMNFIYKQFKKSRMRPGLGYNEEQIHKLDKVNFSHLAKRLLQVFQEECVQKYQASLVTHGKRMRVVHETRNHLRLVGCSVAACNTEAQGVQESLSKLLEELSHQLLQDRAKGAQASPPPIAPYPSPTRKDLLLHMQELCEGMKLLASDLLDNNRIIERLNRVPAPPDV

[2] = target: T2, Serine/threonine-protein kinase Nek1 (Homo sapiens) (UniProt Q96PY6); details: at 0.1 µM
T2 sequence (whole entry): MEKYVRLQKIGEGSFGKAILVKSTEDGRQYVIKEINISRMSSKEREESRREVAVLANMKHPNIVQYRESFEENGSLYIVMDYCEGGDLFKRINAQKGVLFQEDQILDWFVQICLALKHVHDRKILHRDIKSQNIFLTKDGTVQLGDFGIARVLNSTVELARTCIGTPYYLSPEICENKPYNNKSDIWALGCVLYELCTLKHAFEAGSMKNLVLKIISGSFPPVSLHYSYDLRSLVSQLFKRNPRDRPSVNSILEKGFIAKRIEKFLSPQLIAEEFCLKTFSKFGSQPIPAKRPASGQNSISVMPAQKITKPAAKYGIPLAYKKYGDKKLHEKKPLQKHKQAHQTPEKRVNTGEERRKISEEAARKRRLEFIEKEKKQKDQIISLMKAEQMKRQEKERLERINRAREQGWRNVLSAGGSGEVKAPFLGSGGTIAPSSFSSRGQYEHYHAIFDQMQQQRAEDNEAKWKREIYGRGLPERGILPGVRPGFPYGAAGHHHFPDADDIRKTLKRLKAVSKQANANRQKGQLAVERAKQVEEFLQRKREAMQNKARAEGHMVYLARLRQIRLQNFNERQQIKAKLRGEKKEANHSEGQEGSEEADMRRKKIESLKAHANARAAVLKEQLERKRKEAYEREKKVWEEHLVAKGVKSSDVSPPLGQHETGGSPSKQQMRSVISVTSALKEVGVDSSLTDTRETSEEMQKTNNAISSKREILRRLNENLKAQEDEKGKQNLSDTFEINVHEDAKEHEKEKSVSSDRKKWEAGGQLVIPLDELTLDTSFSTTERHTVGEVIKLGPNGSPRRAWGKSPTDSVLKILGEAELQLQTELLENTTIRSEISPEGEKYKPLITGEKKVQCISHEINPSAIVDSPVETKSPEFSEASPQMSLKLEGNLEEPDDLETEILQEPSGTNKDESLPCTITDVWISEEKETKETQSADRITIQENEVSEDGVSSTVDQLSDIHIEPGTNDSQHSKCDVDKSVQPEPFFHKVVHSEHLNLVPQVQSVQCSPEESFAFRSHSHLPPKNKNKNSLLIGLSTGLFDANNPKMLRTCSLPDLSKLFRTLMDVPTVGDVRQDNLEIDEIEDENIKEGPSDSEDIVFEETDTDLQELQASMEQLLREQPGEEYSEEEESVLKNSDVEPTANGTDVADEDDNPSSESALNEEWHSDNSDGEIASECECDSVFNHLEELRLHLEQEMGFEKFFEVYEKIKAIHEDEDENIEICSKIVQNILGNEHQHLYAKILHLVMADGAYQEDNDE

[3] = target: T2, Serine/threonine-protein kinase Nek1 (Homo sapiens); details: at 1 µM
[4] = target: T3, Serine/threonine-protein kinase Nek2 (Homo sapiens) (UniProt P51955); details: at 0.1 µM
T3 sequence (whole entry): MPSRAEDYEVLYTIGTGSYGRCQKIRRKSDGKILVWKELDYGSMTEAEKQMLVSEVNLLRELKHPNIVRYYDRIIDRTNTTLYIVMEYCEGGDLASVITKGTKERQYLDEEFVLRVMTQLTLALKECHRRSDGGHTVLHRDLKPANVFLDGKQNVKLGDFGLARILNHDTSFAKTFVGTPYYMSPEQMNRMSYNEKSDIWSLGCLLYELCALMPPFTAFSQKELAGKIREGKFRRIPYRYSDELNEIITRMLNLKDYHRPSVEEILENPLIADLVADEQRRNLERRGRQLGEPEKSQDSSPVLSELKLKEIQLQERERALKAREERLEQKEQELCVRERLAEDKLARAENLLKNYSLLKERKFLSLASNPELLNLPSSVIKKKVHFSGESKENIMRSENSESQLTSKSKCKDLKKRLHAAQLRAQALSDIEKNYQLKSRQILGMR

[5] = target: T3, Serine/threonine-protein kinase Nek2 (Homo sapiens); details: at 1 µM
[6] = target: Serine/threonine-protein kinase Nek6 (Homo sapiens) (UniProt Q9HC98); details: at 0.1 µM
Serine/threonine-protein kinase Nek6 (Homo sapiens), sequence (Q9HC98 whole entry): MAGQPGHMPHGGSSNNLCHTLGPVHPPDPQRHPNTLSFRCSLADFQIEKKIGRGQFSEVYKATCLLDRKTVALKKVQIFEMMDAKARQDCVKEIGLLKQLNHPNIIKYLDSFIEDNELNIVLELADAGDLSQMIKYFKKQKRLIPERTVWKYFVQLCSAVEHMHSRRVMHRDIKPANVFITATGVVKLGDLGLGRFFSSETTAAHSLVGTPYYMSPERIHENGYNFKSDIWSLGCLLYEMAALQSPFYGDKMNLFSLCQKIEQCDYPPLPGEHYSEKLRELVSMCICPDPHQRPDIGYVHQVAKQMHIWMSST

[7] = target: Serine/threonine-protein kinase Nek6 (Homo sapiens) (UniProt Q9HC98); details: at 1 µM
[8] = target: Serine/threonine-protein kinase Nek7 (Homo sapiens) (UniProt Q8TDX7); details: at 0.1 µM
Serine/threonine-protein kinase Nek7 (Homo sapiens), sequence (Q8TDX7 whole entry, looked up): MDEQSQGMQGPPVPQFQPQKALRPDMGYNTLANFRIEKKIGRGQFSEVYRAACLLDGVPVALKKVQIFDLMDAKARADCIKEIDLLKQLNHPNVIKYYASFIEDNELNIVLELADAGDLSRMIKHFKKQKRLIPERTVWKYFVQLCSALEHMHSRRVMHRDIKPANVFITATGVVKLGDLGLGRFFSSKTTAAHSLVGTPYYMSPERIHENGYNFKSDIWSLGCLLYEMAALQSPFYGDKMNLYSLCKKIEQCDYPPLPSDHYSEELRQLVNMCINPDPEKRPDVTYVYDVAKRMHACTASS

[9] = target: Serine/threonine-protein kinase Nek7 (Homo sapiens) (UniProt Q8TDX7); details: at 1 µM
[10] = target: T4, Serine/threonine-protein kinase Nek9 (Homo sapiens) (UniProt Q8TD19); details: at 0.1 µM;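 note: reported value is the mean percent inhibition of NEK9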
T4 sequence (whole entry): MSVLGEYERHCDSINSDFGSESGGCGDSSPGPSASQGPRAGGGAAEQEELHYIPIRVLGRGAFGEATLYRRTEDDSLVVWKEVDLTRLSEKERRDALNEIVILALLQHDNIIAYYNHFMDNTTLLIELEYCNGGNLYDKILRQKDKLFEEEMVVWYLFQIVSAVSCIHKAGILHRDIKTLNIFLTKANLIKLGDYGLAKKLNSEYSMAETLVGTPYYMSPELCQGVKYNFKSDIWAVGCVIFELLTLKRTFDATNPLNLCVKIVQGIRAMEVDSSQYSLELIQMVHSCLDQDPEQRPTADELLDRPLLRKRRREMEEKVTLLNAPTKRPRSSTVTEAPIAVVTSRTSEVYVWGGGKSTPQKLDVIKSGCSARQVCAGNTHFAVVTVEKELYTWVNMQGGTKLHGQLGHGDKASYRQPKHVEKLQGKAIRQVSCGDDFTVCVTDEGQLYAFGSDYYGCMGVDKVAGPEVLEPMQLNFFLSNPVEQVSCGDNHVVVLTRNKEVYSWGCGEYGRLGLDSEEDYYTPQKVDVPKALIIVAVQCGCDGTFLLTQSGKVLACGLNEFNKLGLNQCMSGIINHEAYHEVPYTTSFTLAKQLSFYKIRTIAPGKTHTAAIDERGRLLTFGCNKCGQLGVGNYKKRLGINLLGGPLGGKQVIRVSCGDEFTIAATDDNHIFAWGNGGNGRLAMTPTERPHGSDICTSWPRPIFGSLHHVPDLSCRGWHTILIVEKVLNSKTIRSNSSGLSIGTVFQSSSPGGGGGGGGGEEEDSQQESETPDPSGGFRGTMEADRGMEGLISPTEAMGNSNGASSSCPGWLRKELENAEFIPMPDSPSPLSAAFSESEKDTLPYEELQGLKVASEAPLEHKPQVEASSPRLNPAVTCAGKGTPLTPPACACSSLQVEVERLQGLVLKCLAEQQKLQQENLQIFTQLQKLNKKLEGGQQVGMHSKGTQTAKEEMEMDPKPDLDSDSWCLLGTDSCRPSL

| SMILES | inhibition [1] [%] | inhibition [2] [%] | inhibition [3] [%] | inhibition [4] [%] | inhibition [5] [%] | inhibition [6] [%] | inhibition [7] [%] | inhibition [8] [%] | inhibition [9] [%] | inhibition [10] [%] |
| --- | --- | --- | --- | --- | --- | --- | --- | --- | --- | --- |
| Cc1cccc(Nc2ncc(-c3ccccc3)o2)c1 | 6.48 | 4.04 | 3.56 | 3.46 | 3.62 | 0.75 | 2.04 | 2.47 | 4.58 | 8.57 |
| COc1cc(/C=N/Nc2ncnc3[nH]ncc23)ccc1O | 96.3 | 3.25 | 12 | 3.52 | 4.62 | 4.45 | 5.85 | 4.07 | 5.51 | 0.45 |
| CC(C)(CO)CNC(=O)c1ccc2c(c1)/C(=N/Nc1ccc(S(N)(=O)=O)cc1)C(=O)N2 | 59.7 | 0.37 | 1.29 | 0.26 | 0.85 | 1.63 | 0.2 | -1.3 | 2.36 | 2.95 |
| CC1=C(C(=O)Nc2cc(Cl)c3[nH]ncc3c2)C(c2ccc(C(F)(F)F)cc2)CC(=O)N1 (stereo not given) | 5.11 | 2.99 | 3.61 | 4.1 | 4.83 | 2.7 | 2.6 | 4.35 | 3.32 | 5.83 |
| COc1ccc(-c2nn3ncccc3c2-c2ccnc(Nc3ccc4c(c3)OCCO4)n2)cc1 | -0.27 | 0.11 | 2.9 | -0.55 | 3.9 | -0.41 | 0.26 | 2.18 | 1.38 | 6.4 |
| COc1ccc2c(-c3ccnc(Nc4cccc(OC(F)(F)F)c4)n3)cnn2n1 | 26.7 | 3.61 | 6.35 | 5.13 | 4.77 | 3.21 | 4.5 | 3.37 | 4.57 | 5.79 |
| COC(=O)Nc1nc2ccc(Oc3ccc(NC(=O)Nc4cccc(Cl)c4)cc3)cc2[nH]1 | 1.25 | 0.97 | 0.11 | 0.46 | 0.04 | 2.21 | -0.77 | 1.46 | 1.97 | 5.35 |
| COc1cc2c(cc1Nc1nc(Nc3ccsc3C(N)=O)c3cc[nH]c3n1)N(C(=O)CN(C)C)CCC2(C)C | 35.2 | 2.74 | 2.8 | 6.02 | 7.22 | 2.59 | 5.27 | 12.7 | 42.1 | 4.77 |
| CN1CCC(n2cnc(-c3ccc(F)cc3)c2-c2ccnc(Nc3ccccc3)n2)CC1 | 6.75 | 1.95 | 2.29 | 2.54 | 3.52 | 4.42 | 3.58 | 2.94 | 2.65 | 5.58 |
| CCCN(CCS(C)(=O)=O)Cc1ccc(-c2ccc3ncnc(Nc4ccc(OCc5cccc(F)c5)c(Cl)c4)c3c2)o1 | 1.08 | 2.4 | 2.96 | 3.32 | 3.71 | -0.2 | 0.97 | 3.69 | 3.24 | 6.94 |
| CC(=O)Nc1cccc(C#Cc2cncnc2Nc2ccc(OCc3cccc(F)c3)c(Cl)c2)c1 | -0.15 | 1.85 | 1.3 | 1.33 | 2.68 | 1.9 | 1.16 | 2.97 | 2.6 | 1.96 |
| CCCN1CCC(c2ccc(Nc3nc(Nc4cc(F)ccc4C(N)=O)c4cc[nH]c4n3)c(OC)c2)CC1 | 5.85 | 4.68 | 21.6 | 4.85 | 17.6 | 4.35 | 8.4 | 7.49 | 8.87 | 8.38 |
| CCn1c(-c2nonc2N)nc2ccccc21 | 1.58 | 2.18 | 2.6 | 3.43 | 4.15 | 5.78 | 0.38 | 2.9 | 4.22 | 0.97 |
| Fc1ccc(-c2nn3ccccc3c2-c2ccncc2)cc1 | 0.04 | 1.98 | 1.91 | 1.2 | 1.45 | 0.37 | 1.47 | 3.72 | 2.56 | 5.49 |
| CNC(=O)c1cncc(/C=C/c2ccccc2Cl)c1 | 2.69 | -0.35 | 1.83 | -0.6 | -0.78 | 1.4 | 5.65 | -1.23 | -1.28 | 1.21 |
| CCOc1ccc2c(-c3ccnc(Nc4cccc(C(F)(F)F)c4)n3)cnn2n1 | 12.1 | 2.34 | 1.31 | 0.57 | 1.02 | 0.83 | 2.66 | 1.88 | 0.03 | 7.49 |
| COc1cccc(-c2c[nH]c3c(N/N=C/c4ccncc4)ncnc23)c1 | 16.8 | 1.94 | 10.6 | 2.57 | 2.88 | 3.57 | -1.66 | 2.88 | 3.62 | 4.67 |
| COC(=O)c1sc(-n2cnc3cc(OC)c(OC)cc32)cc1OCc1ccccc1C(F)(F)F | 8.59 | 2.43 | 0.28 | 4.46 | 3.83 | -0.01 | -1.32 | 6.92 | 4.66 | 6.87 |
| NC(=O)c1sc(-n2cnc3ccc(C(F)(F)F)cc32)cc1OCc1ccccc1Br | 6.28 | 3 | 3.1 | 4.34 | 5.43 | 3.44 | 3.3 | 5.57 | 3.81 | 8.05 |
